# FEN1 inhibitor: qHTS Assay for the Inhibitors of Human Flap endonuclease 1 (FEN1); AID 588795, 2011; P39748; 390,000 tested, 0.35% active; Potency, µM (doses to about 114 µM), for the others: top-dose activity change, negative = inhibition, most hits filed as inhibitors; Recombinant FEN1 flap cleavage, fluorescence, 15 min; also: % is scaled to controls: 0 for no effect and ±100 for the full control effect; nearly all actives have a fitted effect of over 65% in size
#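 Potency values derive from four-parameter Hill fits of normalized qHTS data. The reaction used 10 nM FEN1 preincubated 15 min at room temperature with compound, then 50 nM DNA substrate, read at 0 and 15 min.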
# Pol kappa inh: qHTS for Inhibitors of Polymerase Kappa. DNA polymerase kappa (Homo sapiens), Q9UBT6. purified Pol kappa, fluorescent DNA synthesis assay, 10 min. Potency, µM (titrated, usually from 107 µM), inactives show at the highest dose activity, negative = inhibition, actives largely listed as inhibitors. 400,000 tested, 0.53% active; also: % is scaled to controls: 0 for no effect and ±100 for the full control effect
#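 Kinetic fluorescence readout at 0 and 10 min followed reaction start with substrate at 50 nM final. Beforehand, enzyme (10 nM Pol kappa) stood 15 min with compound at room temperature; buffer-only wells were negative controls.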
# POLI inh: qHTS for Inhibitors of Polymerase Iota | DNA polymerase iota (Homo sapiens), Q9UNA4 | Pol iota fluorescent replication assay, 10 min | Potency, µM (highest dose often 115 µM), without a hit: at the top dose activity, negative = inhibition, hits mostly inhibitors | 390,000 tested, 1% active | AID 588590, 2011
#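 Pol iota at 10 nM preincubated 15 min with compounds at room temperature; reaction started with fluorescent substrate, 50 nM final. Fluorescence read kinetically at 0 and 10 min; buffer-only wells as negative control.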
# Pol beta inh: qHTS Assay for Inhibitors of DNA Polymerase Beta. P06746. Pol beta primer extension/strand displacement, fluorescence kinetic. Potency, µM (titrated, usually from 114 µM), for inactives: at the highest dose activity change, negative = inhibition, usual class: inhibitors. 340,000 tested, 1.3% active; also: % is scaled to controls: 0 for no effect and ±100 for the full control effect
#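 Homogeneous kinetic assay of primer extension and strand displacement by 10 nM Pol beta, preincubated 15 min at room temperature with compound before 50 nM substrate (final) was added. Read at 0 and 10 min; four-parameter Hill fit.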
# POLH inh: qHTS for Inhibitors of Polymerase Eta; DNA polymerase eta (Homo sapiens), Q9Y253; recombinant Pol eta, fluorescent DNA replication assay; Potency, µM (doses to about 114 µM), inactives show top-dose activity change, negative = inhibition, usual class: inhibitors; 390,000 tested, 1.2% active; AID 588591, 2011; also: % is scaled to controls: 0 for no effect and ±100 for the full control effect
#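 Pol eta (10 nM) was preincubated with compounds for 15 min at room temperature, after which fluorescent replication substrate (50 nM final) was added to start the reaction. Fluorescence was read kinetically at 0 and 10 min.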
# TDP1 block: qHTS Assay for Inhibitors of Tyrosyl-DNA Phosphodiesterase (TDP1) | 350,000 tested, 0.28% active | recombinant TDP1, AlphaScreen DNA substrate cleavage | Tyrosyl-DNA phosphodiesterase 1 (Homo sapiens), Q9NUW8 | Potency, µM (series often up to 130 µM), for inactives: at the top dose activity change, negative = inhibition, most hits filed as inhibitors; also: % is scaled to controls: 0 for no effect and ±100 for the full control effect; nearly all actives have a fitted effect of over 40% in size
# Target sequence (Q9NUW8 whole entry, looked up): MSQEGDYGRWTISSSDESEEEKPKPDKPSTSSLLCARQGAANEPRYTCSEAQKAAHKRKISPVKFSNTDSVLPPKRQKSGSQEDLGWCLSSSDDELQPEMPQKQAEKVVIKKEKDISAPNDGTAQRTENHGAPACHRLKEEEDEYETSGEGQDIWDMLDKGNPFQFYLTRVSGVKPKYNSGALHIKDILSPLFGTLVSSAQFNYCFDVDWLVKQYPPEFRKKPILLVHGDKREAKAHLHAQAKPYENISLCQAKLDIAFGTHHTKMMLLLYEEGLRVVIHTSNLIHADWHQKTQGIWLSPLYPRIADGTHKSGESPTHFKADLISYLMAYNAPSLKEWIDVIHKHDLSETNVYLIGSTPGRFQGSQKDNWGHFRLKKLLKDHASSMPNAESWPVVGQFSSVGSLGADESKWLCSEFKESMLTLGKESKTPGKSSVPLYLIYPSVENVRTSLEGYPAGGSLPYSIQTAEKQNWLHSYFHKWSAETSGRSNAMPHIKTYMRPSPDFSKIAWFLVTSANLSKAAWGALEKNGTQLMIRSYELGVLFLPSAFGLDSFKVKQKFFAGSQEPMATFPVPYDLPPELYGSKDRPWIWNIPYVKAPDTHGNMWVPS
#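 Enzyme-compound mixtures sat 15 min at room temperature, followed by a 5 min reaction with 15 nM final substrate and 10 min with AlphaScreen beads. Recombinant human Tdp1 was used at 1 nM final.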
# Numbers without * were called inactive; ? = inconclusive; / = not tested or not shown; [ ] = remark or other dose. In the library only some 2.4% were active in any assay of this set; here they are far more common. Calls follow the shape of the dose curve; as a rule, active = well fitted curve in the direction sought with a large enough effect; inconclusive = small, poorly fitted or top-dose-only effect, or another doubt; inactive = no such curve, though single readings can be large; an effect the other way counts as inactive or inconclusive. Potency is read from the fitted curve at half-maximal effect.
SMILES,FEN1 inhibitor,Pol kappa inh,POLI inh,Pol beta inh,POLH inh,TDP1 block
CC1=NN(c2ccccc2)C(=O)/C1=C\c1ccc(Oc2ccc([N+](=O)[O-])cc2[N+](=O)[O-])cc1,-10%,-13%,1.8µM*,-3%,50µM*,8%
CCc1ccc(OC(=O)/C=C/c2ccco2)cc1,-14%,?,?,35µM*,-6%,/
Cc1ccc(S(=O)(=O)Nc2nc3ccccc3nc2Nc2cccc(S(=O)(=O)N3CCCC3)c2)cc1,37%,?,7.1µM*,11%,-8%,-8%
CCn1c(=O)c2sccc2n2c(CCCC(=O)Nc3ccc(OC)c(OC)c3)nnc12,3%,-5%,-14%,10%,-3%,-3%
CNS(=O)(=O)c1cccc(C(=O)NCC2(N3CCCCC3)CCCCC2)c1,0%,-17%,?,?,-6%,50µM*
COc1cc(/C=N/N2C(=O)CSC2=S)ccc1O,?,79µM*,13µM*,-5%,-9%,-10%
COc1cccc(NC(=O)C(OC(=O)CNC(=O)c2ccccc2)c2ccccc2)c1 (stereo unspecified),/,/,/,/,/,0%
CCOC(=O)C1=C(COc2ccccc2)NC(=O)NC1c1cccc([N+](=O)[O-])c1 (stereo unspecified),-23%,-5%,40µM*,3%,6%,/
COCCNC(=O)c1ccc(CSc2nc3ccncc3n2Cc2ccccc2)cc1,-6%,?,44%,1%,-18%,0%
CCOc1ccc(C2c3[nH]c4ccccc4c3CCN2C(=O)Cc2cccc(OCC)c2OCC)cc1 (stereo unspecified),-20%,-9%[60.1 µM],16%,?,-12%,3%
CCN(CC)S(=O)(=O)c1ccc(N=Nc2c(C)[nH]n(C(N)=S)c2=O)cc1,2%,-3%,24%,40µM*,7%,9%
COc1ccc(-c2ccc3c(c2)S(=O)(=O)c2cccc(C(=O)NCc4cc(C)oc4C(F)(F)F)c2C3=O)cc1OC,3%,?,?,/,11µM*,-7%
Cc1cc(/C=C2\C(=N)N3N=C(CC(=O)N4CCOCC4)SC3=NC2=O)c(C)n1-c1ccccc1,-19%,-18%,?,?,?,9%
CC(=O)Oc1cc(-c2coc3cc(OC(C)=O)c(OC(C)=O)c(OC(C)=O)c3c2=O)cc(OC(C)=O)c1OC(C)=O,/,0.35µM*,/,/,/,/
CC(=O)Oc1ccc(Cl)cc1/C=C/c1ccc2ccccc2n1,-1%,-4%,77%,-2%,-22%,/
COc1cc(/C=C(\C#N)c2nc3ccccc3[nH]2)ccc1OCc1ccccc1F,-19%,-26%,-18%,?,?,5%[12.3 µM]
COc1ccccc1-c1noc(-c2ccc(NC3CCCC3)c([N+](=O)[O-])c2)n1,12%,-4%,?,?,1%,6%
CC(=O)Nc1ccc(S(=O)(=O)Nc2nc3nc(-c4ccccc4)cc(-c4ccccc4)n3n2)cc1,-4%,79µM*,?,32%,-4%,/
O=[N+]([O-])c1cc(S(=O)(=O)N2CCCCCC2)ccc1Cl,-12%,-2%,131%,-1%,-8%,-5%
Oc1c(C(c2ccccc2)N2CCC3(CC2)OCCO3)sc2nc(-c3ccco3)nn12 (stereo unspecified),-8%,0%[60.1 µM],-5%,-2%,2%,5%
COc1ccc(-c2noc(-c3ccc(N4CCC(C)CC4)c([N+](=O)[O-])c3)n2)cc1OC,-12%,?,-18%,79µM*,-6%,11%
CCCCn1c(N)c(N(CC(C)C)C(=O)c2cc(-c3ccco3)nc3ccccc23)c(=O)[nH]c1=O,9%,?,40µM*,/,28µM*,/
COc1ccc(-n2nc3c(N4CCCC(C(=O)NCc5ccc(C)cc5)C4)nnc(C)c3c2C)cc1 (stereo unspecified),?,-11%[60.1 µM],10%,16µM*,?,-12%
COc1ccc(C(=O)N(Cc2ccco2)Cc2ccco2)c(O)c1,/,/,/,/,/,-7%
